# Results as given in ChEMBL document CHEMBL4513216, “Probing the Open Global Health Chemical Diversity Library for Multistage-Active Starting Points for Next-Generation Antimalarials” (ACS Infect Dis, 2020).
# Among all 69,000 compounds or so, about 8,600 (12%) showed an effect of 50% or more. Shown is part of a subset that was picked to be rich in strong results.
# System: Plasmodium berghei
# Test: Screen against P. berghei liver stage (PbLuc), transformed with Luciferase, at 10uM
# Assay type: functional, HepG2
# Conditions: tested at 10 uM
row,SMILES,INHIBITION
1,CC(=O)N(C)C1CCN(c2ncc3c(n2)CCN3c2ccccc2)C1 (configuration not stated),9.4%
2,CNc1snc(C)c1C(=O)N1CCCC(n2cc(C)cn2)C1 (configuration not stated),58.5%
3,c1cc(CN2C[C@@H]3OCCN(CCN4CCCC4)[C@@H]3C2)cs1,11.3%
4,CC(C)(C)CN1CCCC12Cc1ccccc1CNC2=O (configuration not stated),32.5%
5,CCN(C)C[C@@H]1CN(S(=O)(=O)c2ccc(C#N)cc2)C[C@@H]1CO,58.6%
6,O=C(Nc1cccc(N2CCCC2)c1)C1CCCN1c1nccs1 (configuration not stated),48.9%
7,CC(C)NC(=O)N1CCC2(C1)CN(c1ccsc1)C(=O)CN2C (configuration not stated),27.9%
8,Cc1ccc(C(=O)N2CCC3(CC2)CC(c2cnn(C)c2)CO3)cn1 (configuration not stated),39.2%
9,COC(=O)CN1Cc2cc3c(cc2NCCC1=O)OCO3,41.1%
10,CN(Cc1ccsc1)C(=O)CN1CCCC(Cn2cncn2)C1 (configuration not stated),17.5%
11,CN(C[C@@H]1CCC[C@@H]2CN(Cc3cccnc3)C[C@@H]21)C1CC1,-5.63%
12,CC(NC(=O)Cn1cccn1)c1ccc2c(c1)OCCCO2 (configuration not stated),62.1%
13,O=S(=O)(c1ccccc1)N1C[C@@H]2COC[C@]2(CN2CCOCC2)C1,9.79%
14,CC1(C)OCC(CNC(=O)c2cnn(-c3cccc(Cl)c3Cl)c2N)O1 (configuration not stated),-101%
15,Cc1ccc(C(=O)N2CCC[C@@H]2Cn2nnc3c(O)nc(C)nc32)cc1,23.4%
16,Cc1nc(S(=O)(=O)N2CCSCC2)cn1C,-50.7%
17,CCCc1ccc(CN2CCC3(CCC(=O)N(C)CC3)CC2)o1,21.2%
18,CC1(C)CN(C(CNC2=NCCN2)c2ccc(Cl)cc2)CCO1 (configuration not stated),1.84%
19,CCCN1CCc2c(C(=O)N(C)Cc3ccccn3)nn(C)c2C1,55.6%
20,COc1ccc(C(=O)N2CCOCC(CO)C2)cc1N1CCOCC1 (configuration not stated),49.9%
21,Cc1cc(C(=O)N2CCn3cc(CN4CCN(C)CC4)nc3C2)no1,32.2%
22,COCCN1CCC(CNC(=O)C2(c3ccccc3)CCC2)C1 (configuration not stated),45.7%

row,SMILES,INHIBITION
1,CCCc1cc(C(=O)N2C[C@H]3CC=C(C)C[C@H]3C2)ccn1,6.66%
2,COCCN1CCN(CCS(=O)(=O)c2cccc(OC)c2)CC1,92.8%
3,CC(C)c1ocnc1C(=O)N1CCC(=O)Nc2cccnc21,4.13%
4,Cn1nc(C(=O)N2CCOCC2)cc1C(=O)Nc1c(Cl)cccc1Cl,51.6%
5,O=C(NCCC1CCCCO1)c1cc(COc2ccccc2F)[nH]n1 (configuration not stated),25.4%
6,Cc1ccc(CN2CCCC3(CCCN3S(C)(=O)=O)C2)s1 (configuration not stated),63.8%
7,O=C(CCc1ccccn1)N1CCCN(C(=O)CC2CCCC2)CC1,21.5%
8,CCCn1cc2nc(N3CCCC3)[nH]cc-2c1=O,44.9%
9,CC(C)c1nn(C)c(Cl)c1CNCC(O)c1cccc(F)c1 (configuration not stated),42%
10,O=C(C[C@@H]1COC[C@H]2CN(C3CCCC3)C[C@@H]12)NCc1cccnc1,20.6%
11,Cc1nccn1CC1CCCN1S(=O)(=O)Cc1cccc(F)c1 (configuration not stated),-7.35%
12,NC(=O)c1cc(CC2CCCN(Cc3cnccn3)CC2)ncn1 (configuration not stated),-0.232%
13,COCC(=O)N1CCC2(COCc3cnc(-c4ccccc4)nc32)C1 (configuration not stated),-22.4%
14,Cn1cc(CN2C[C@@H]3COC[C@]3(C(=O)NCCc3ccccc3)C2)cn1,32.2%
15,O=C(Cc1ccccn1)N1CCN2C[C@H](Oc3cncnc3)C[C@H]2C1,67.2%
16,Cc1cccc(OCCC(=O)N(C)CCC#N)c1C,-33.2%
17,Cc1nc(C(C)C)sc1C(C)N(C)C(=O)c1ccc(=O)n(C)c1 (configuration not stated),16.1%
18,O=C(CC1CCC2(CC1)CCN(Cc1cccnc1)CC2)N1CC=CC1,-4.32%
19,COC(C(=O)N1CCN(Cc2noc(C)n2)CC1)c1ccccc1 (configuration not stated),53.8%
20,Fc1cnc(N2CC[C@@H](N3CCOCC3)[C@@H]2Cc2cccnc2)nc1,43.8%
21,O=C1CC2(CCN(Cc3cccnc3)C2)CN1c1ccc2c(c1)OCO2 (configuration not stated),22.9%
22,COc1ccc2c(ccn2CCC(=O)NCc2ccc(C(=O)O)cc2)c1,7.83%

row,SMILES,INHIBITION
1,CNC(=O)c1cc2c(nc1NCC(C)C)CCN(C)CC2,48.7%
2,O=C(CN1CCCC(c2ncc[nH]2)C1)NCC(F)(F)F (configuration not stated),81.2%
3,Cc1c[nH]nc1C1CCN(S(=O)(=O)N(C)C)C1 (configuration not stated),-9.32%
4,CNc1cc2c(nn1)CCN(C(=O)c1cccc3c1OCO3)C2,-13.3%
5,CC(C)NC(=O)CN(C)C(=O)c1c(Cl)c2ccccc2n1C,15.8%
6,COc1ccccc1OCC(=O)NS(=O)(=O)c1ccc(Cl)cc1F,29.5%
7,COc1ccccc1CN1C[C@@H]2COC[C@]2(COCc2ccncc2)C1,60.2%
8,COc1ccc2c(c1)C1(CCN(Cc3cnn(C)c3)CC1)N(C)CC2,-72%
9,O=C(c1ccc(Cn2ccccc2=O)o1)N1CCSCC1,20.45%
10,Cc1ccsc1C(CNC(=O)c1cc(=O)[nH]c(=O)[nH]1)N(C)C (configuration not stated),-27.5%
11,CCc1csc(CNC2CCN(Cc3ccccc3)C2)n1 (configuration not stated),64%
12,Cc1occc(=O)c1OCC(=O)N1CCc2ccccc2C1,-8.04%
13,COc1cc2c(cc1CNC(=O)Cc1ccc(C)nc1)OC(C)C2 (configuration not stated),-25.3%
14,CCN(Cc1cccc(-c2ccncc2)c1)S(C)(=O)=O,29.6%
15,CCOC(=O)c1cnn(-c2cc(Oc3cccc(C)c3)ncn2)c1N,51.6%
16,Cc1cc(C(=O)NCc2c(C)nn(C)c2C)nc(N2CCOCC2)n1,12.9%
17,Cc1cccc(CN2C(=O)CCC23CCN(C(=O)c2ccco2)CC3)c1,-7.28%
18,CC(C)N(C)C(=O)C1=NOC2(CCN(C(=O)c3cccn3C)C2)C1 (configuration not stated),13.3%
19,Cc1cc(C(=O)N2CCN(c3ccncc3Cl)CC2)n(C)n1,10.3%
20,O=C(CCOc1cccc(Cl)c1)N1CCN(c2cnccn2)CC1,-8.11%
21,CC(C)c1noc(CN(Cc2ccccc2)C2CC2)n1,54.5%
22,O=C(NCC1CCS(=O)(=O)C1)N1CCN(c2cnccn2)CC1 (configuration not stated),50.3%

row,SMILES,INHIBITION
1,CC(C)(C)C1CCC(O)(CNC(=O)CCS(C)(=O)=O)CC1 (configuration not stated),-23.2%
2,COc1cc(-c2nc(CN(CCO)CCO)c(C)o2)ccc1F,22.5%
3,Cc1ccc(-c2cc(CNC(=O)NC3CCCCNC3=O)on2)cc1 (configuration not stated),-22.1%
4,Cc1ncsc1CN1CC[C@](C)(O)[C@@H](Oc2cccc(F)c2)C1,33.7%
5,COCCN1CCCC(CCCc2ccccn2)(C(N)=O)C1 (configuration not stated),-58.7%
6,CNC(=O)CN1CCCC12CCN(C(=O)c1ccccc1F)CC2,-35.6%
7,Cc1noc(C)c1C[S+]([O-])Cc1cn2cccc(C)c2n1 (configuration not stated),-41.7%
8,CN(CCc1cnn(C)c1)C(=O)Cn1c(=O)[nH]c2ccccc21,27%
9,Cc1nc2c(c(Nc3ccccn3)n1)CN(S(C)(=O)=O)CC2,-10.4%
10,CCN(CC1CN(Cc2ccccn2)CCO1)c1cccnn1 (configuration not stated),-32.2%
11,CCn1nc(C)c2nnn(CC(=O)Nc3ccc(C)cc3)c(=O)c21,29.2%
12,Cn1cc(CN2CCCC(c3nc(O)cc(-c4cccs4)n3)C2)cn1 (configuration not stated),-15.1%
13,O=C(Nc1cccc(N2CCCC2)c1)N[C@H](CCO)c1ccccc1,19.8%
14,Cc1ncc(-c2ccnc(SCCN(C)C)n2)c(-c2ccco2)n1,70.8%
15,O=C(C1CC1)N1CCC2(COCc3cnc(NCc4ccco4)nc32)C1 (configuration not stated),-3.33%
16,Cn1c(CN2CCCCC2)nnc1C1CCCN(c2ccncc2F)C1 (configuration not stated),-2.43%
17,CC(C)COc1ccccc1CN(C)C(=O)c1cc(=O)[nH]c(=O)[nH]1,10.6%
18,COc1ccc(C(C(=O)O)N(C)CCN2CCOCC2)c(C)c1 (configuration not stated),22.5%
19,Cc1ccc2[nH]c(=O)c(CNCCCN3CCOCC3)cc2c1,-37%
20,CN(C)C[C@H]1OC[C@@H]2CCN(C(=O)NCc3cccc(F)c3)C[C@@H]21,61.9%
21,CCN(c1ccc(C(=O)N2CCCCC2)cc1)S(=O)(=O)CC,40.3%
22,CCN(Cc1ccc2c(c1)OCCO2)C(=O)NC(C)Cn1cccn1 (configuration not stated),45.7%

row,SMILES,INHIBITION
1,CCOc1cc2c(cc1CN1CCC3(CC1)CNC(=O)C3)CCC2,39.4%
2,COc1ccc(CCN(C)CCS(=O)(=O)c2ccc(Cl)cc2)cc1OC,63.7%
3,O=C(Cc1cccs1)NCc1ccnc(C2CCCOC2)n1 (configuration not stated),53.8%
4,Cc1nc(CCNC(C)c2ccc3c(c2)OCCCO3)cs1 (configuration not stated),10%
5,NC(=O)COc1cccc(Cn2cc(Br)cn2)c1,27%
6,O=C(CNC(Cn1cccn1)c1ccccc1)Nc1cnccn1 (configuration not stated),-12.4%
7,CC(C)Cn1nccc1NC(=O)CN1CCOC(Cn2cccn2)C1 (configuration not stated),23.4%
8,O=C1CCC2(CCCN(C(=O)NCc3ccccc3)CC2)N1 (configuration not stated),8.74%
9,CC(C)Oc1cccc(CN2CCC(c3n[nH]c4ncccc34)CC2)c1,66.5%
10,Cc1nc(N2CCCC2)ncc1-c1cc(O)nc(N2CCN(C)CC2)n1,20.1%
11,CC(C(=O)Nc1cccc(Cl)c1)N1CCN(Cc2ncc[nH]2)CC1 (configuration not stated),4.52%
12,Cc1noc(C)c1CN1Cc2cnn(C)c2C(COCC2CC2)C1 (configuration not stated),54.4%
13,CC(NC(=O)C1CCCC1)c1nc(-c2ccccc2)c[nH]1 (configuration not stated),31.7%
14,CC(=O)N1CCN(c2cc(CCN)nc(C3CC3)n2)CC1,3.91%
15,Cc1ccc(C2CSCCN2C(=O)c2ccoc2C)o1 (configuration not stated),13.3%
16,CCn1nc(C)cc1C(=O)OCCNc1ncnc2ccccc12,83.2%
17,O=C1CCOC[C@]2(CN(Cc3ccccc3)C[C@H]2c2ccccc2F)N1,23.9%
18,CN(C)CCn1c2c(ccc1=O)CCN(Cc1ccncc1)CC2,-7.24%
19,O=c1[nH]c2c(c(=O)n1C1CCCCC1)CCC2Nc1ccccc1 (configuration not stated),-22.9%
